# Data taken from ChEMBL document CHEMBL3433997, “St. Jude Leishmania screening dataset” (2016).
# Experiments:
# Assay type in all cases: functional
# [1] = biological target: Solute carrier family 2, facilitated glucose transporter member 1 (Homo sapiens) (UniProt P11166); experiment: ST_JUDE_LEISH: Cytotoxicity at 2uM final concentration against transgenic Leishmania Mexicana promastigotes LmGLUT1 that are glucose transport deficient and complemented with the human glucose transporter GLUT1. Activity is measured by DNA content using SYBR green in vitro
# Solute carrier family 2, facilitated glucose transporter member 1 (Homo sapiens), sequence (P11166 whole entry): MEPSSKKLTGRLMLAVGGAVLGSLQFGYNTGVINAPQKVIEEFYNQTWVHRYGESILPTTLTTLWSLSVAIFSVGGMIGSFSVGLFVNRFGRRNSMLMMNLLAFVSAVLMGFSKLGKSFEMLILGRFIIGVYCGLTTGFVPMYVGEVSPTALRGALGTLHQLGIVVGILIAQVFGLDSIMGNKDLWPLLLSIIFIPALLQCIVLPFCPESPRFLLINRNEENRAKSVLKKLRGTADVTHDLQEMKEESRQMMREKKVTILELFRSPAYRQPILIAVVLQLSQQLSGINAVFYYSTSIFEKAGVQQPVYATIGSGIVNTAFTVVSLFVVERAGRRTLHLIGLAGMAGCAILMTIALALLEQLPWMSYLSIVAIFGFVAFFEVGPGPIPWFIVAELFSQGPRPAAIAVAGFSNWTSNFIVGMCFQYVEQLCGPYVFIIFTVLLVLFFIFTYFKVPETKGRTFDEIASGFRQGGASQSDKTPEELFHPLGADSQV
# [2] = biological target: Hexose transporter 1 (Plasmodium falciparum) (UniProt O97467); experiment: ST_JUDE_LEISH: Cytotoxicity at 2uM final concentration against transgenic Leishmania Mexicana promastigotes LmPfHT that are glucose transport deficient and complemented with the Plasmodium falciparum hexose transporter. Activity is measured by DNA content using SYBR green in vitro
# [3] = biological target: Glucose transporter (Leishmania mexicana) (UniProt O61059); experiment: ST_JUDE_LEISH: Cytotoxicity at 2uM final concentration against transgenic Leishmania Mexicana promastigotes LmGT2 that are glucose transport deficient and complemented with the L. Mexicana glucose transporter 2. Activity is measured by DNA content using SYBR green in vitro
Structure (SMILES),inhibition [1] [%],inhibition [2] [%],inhibition [3] [%]
CC(C)c1ccc(CN2CCC(CNC(=O)c3cc(-c4cccc(C(F)(F)F)c4)cs3)C2)cc1 (configuration not stated),1.18,1.74,3.79
O=C(/C=C/c1ccc(Cl)c(Cl)c1)NC1CCC(CN2CCC(c3nc4ccccc4s3)CC2)CC1 (configuration not stated),0.92,5.64,-1.65
CC(=O)NCCNc1nccc(N2CCc3ncnc(Nc4ccc(OCc5ccccn5)c(Cl)c4)c3C2)n1,0.91,1.71,1.9
N=C(Nc1cccc(Cc2ccccc2)n1)Nc1ncccn1,2.06,1.79,1.88
FC(F)(F)c1ccc(CSc2ccc3nnc(-c4ccccn4)n3n2)cc1,9.17,9.71,7.64
O=C(c1ccc(-c2ccccn2)s1)N1CCc2cc3nccc(N4CCN5CCC[C@H]5C4)c3cc21,8.55,8.34,8.66
CCNc1cc(C)nc(Nc2ccc(F)cc2)n1,22.3,11.9,8.37
CCCCCCCc1c(C)nc2cccc(OC)c2c1O,47.3,59.4,33.9
CC(C)(C)CC(=O)Nc1ccc(Nc2cc(-c3ccncc3)cc3ncc(C(N)=O)cc23)cc1,-0.38,1.53,1.26
COc1ccccc1CCNc1nc(C)cc(N[C@@H](Cc2ccccc2)C(=O)NCCCOC(C)C)n1,3.06,3.2,-0.1
COc1cccc(-c2cnc(N)c(-c3nc4cc(Cl)c(F)cc4[nH]3)c2)c1,15.6,14.7,8.86
COc1cc(Cc2cnc(N)nc2N)cc(OCCCCc2ccc([N+](=O)[O-])cc2)c1OC,-1.12,-1.89,1.51
C(=NN=c1cc[nH]c2ccccc12)c1ccncc1,3.99,4.32,3.95
COc1ccc(NC(=O)/C=C/c2ccccc2Cl)cc1OCCN1CCN(c2ccncc2)CC1,1.29,-0.96,-1.49
